The campaign covered roughly 5,500 compounds. About 2,000 (36%) were called active. Inconclusive results (about 18%) are left out. No stated cut-off is given here; in the data, active means normalized growth mostly below about 0.91 (no sharp cut-off); inconclusive means no clear call, values can overlap the other calls; inactive means mostly above about 0.92. This is one part of the list.
Test: chemical genetic growth profiling, strain panel (AID 1159580);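 further: tested at 20 µM; growth read once vehicle control cultures reached saturation at 30 °C; 1 = growth at the plate median or of vehicle wells; lower values mean less growth of the strain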
Details: S. cerevisiae deletion strains, growth OD
[1] = locus YAR019C, strain CDC15, hits give low values
[2] = locus YBL105C, strain PKC1, hits give low values
[3] = locus YBR135W, strain CKS1, hits give low values
[4] = locus YBR136W, strain MEC1, hits give low values
[5] = locus YBR160W, strain CDC28, hits give low values
[6] = locus YDL017W, strain CDC7, hits give low values
[7] = locus YDL028C, strain MPS1, hits give low values
[8] = locus YDL101C, strain DUN1, hits give low values
[9] = locus YDL108W, strain KIN28, hits give low values
[10] = locus YDL132W, strain cdc53, hits give low values
[11] = locus YDL214C, strain PRR2, hits give low values
[12] = locus YDR052C, strain DBF4, hits give low values
[13] = locus YDR054C, strain cdc34, hits give low values
[14] = locus YDR226W, strain ADK1, hits give low values
[15] = locus YDR477W, strain SNF1, hits give low values
[16] = locus YER123W, strain YCK3, hits give low values
[17] = locus YER133W, strain GLC7, hits give low values
[18] = locus YFL009W, strain cdc4, hits give low values
[19] = locus YFL029C, strain CAK1, hits give low values
[20] = locus YFR003C, strain YPI1, hits give low values
[21] = locus YFR019W, strain FAB1, hits give low values
[22] = locus YFR028C, strain CDC14, hits give low values
[23] = locus YGR040W, strain KSS1, hits give low values
[24] = locus YGR052W, strain FMP48, hits give low values
[25] = locus YGR092W, strain DBF2, hits give low values
[26] = locus YHR030C, strain SLT2, hits give low values
[27] = locus YHR079C, strain IRE1, hits give low values
[28] = locus YHR082C, strain KSP1, hits give low values
[29] = locus YHR205W, strain SCH9, hits give low values
[30] = locus YIL147C, strain SLN1, hits give low values
[31] = locus YJL095W, strain BCK1, hits give low values
[32] = locus YJL128C, strain PBS2, hits give low values
[33] = locus YJL157C, strain FAR1, hits give low values
[34] = locus YJR016C, strain ILV3, hits give low values
[35] = locus YJR066W, strain TOR1 (second series), hits give low values
[36] = locus YJR066W, strain TOR1, hits give low values
[37] = locus YKL048C, strain ELM1, hits give low values
[38] = locus YKL067W, strain YNK1, hits give low values
[39] = locus YKL101W, strain HSL1, hits give low values
[40] = locus YKL193C, strain SDS22, hits give low values
[41] = locus YKL203C, strain TOR2, hits give low values
[42] = locus YLR113W, strain HOG1, hits give low values
[43] = locus YLR133W, strain CKI1, hits give low values
[44] = locus YLR403W, strain SFP1, hits give low values
[45] = locus YML070W, strain DAK1, hits give low values
[46] = locus YMR001C, strain CDC5, hits give low values
[47] = locus YMR205C, strain PFK2 (second series), hits give low values
[48] = locus YMR277W, strain FCP1, hits give low values
[49] = locus YNL006W, strain LST8, hits give low values
[50] = locus YNL020C, strain ARK1, hits give low values
[51] = locus YNL161W, strain CBK1, hits give low values
[52] = locus YNL183C, strain NPR1, hits give low values
[53] = locus YNL207W, strain RIO2, hits give low values
[54] = locus YNL222W, strain SSU72, hits give low values
[55] = locus YNL307C, strain MCK1 (second series), hits give low values
[56] = locus YOL078W, strain AVO1, hits give low values
[57] = locus YOL136C, strain PFK27, hits give low values
[58] = locus YOR061W, strain CKA2, hits give low values
[59] = locus YOR119C, strain RIO1, hits give low values
[60] = locus YOR231W, strain MKK1, hits give low values
[61] = locus YOR329C, strain SCD5, hits give low values
[62] = locus YPL031C, strain PHO85, hits give low values
[63] = locus YPL153C, strain RAD53, hits give low values
[64] = locus YPL204W, strain HRR25, hits give low values
[65] = locus YPL209C, strain IPL1, hits give low values
[66] = locus YPL256C, strain CLN2, hits give low values
[67] = locus YPR025C, strain CCL1, hits give low values
[68] = locus YPR106W, strain ISR1, hits give low values
[69] = locus YPR111W, strain DBF20, hits give low values
[70] = strain NNK1, hits give low values
[71] = strain TSCII, hits give low values

Measured: normalized growth

N#C/C(=N/Nc1ccc(Cl)cc1)C(N)=S
active: [1] 0.44 | [2] 0.434 | [3] 0.529 | [4] 0.513 | [5] 0.515 | [6] 0.616 | [7] 0.647 | [8] 0.345 | [9] 0.617 | [10] 0.43 | [11] 0.176 | [12] 0.825 | [13] 0.325 | [14] 0.57 | [15] 0.155 | [16] 0.197 | [17] 0.194 | [18] 0.468 | [19] 0.467 | [20] 0.644 | [21] 0.182 | [22] 0.577 | [23] 0.179 | [24] 0.204 | [25] 0.15 | [26] 0.208 | [27] 0.145 | [28] 0.206 | [29] 0.226 | [30] 0.627 | [31] 0.186 | [32] 0.628 | [33] 0.172 | [34] 0.574 | [35] 0.234 | [36] 0.244 | [37] 0.327 | [38] 0.167 | [39] 0.212 | [40] 0.42 | [41] 0.217 | [42] 0.275 | [43] 0.205 | [44] 0.175 | [45] 0.183 | [46] 0.475 | [47] 0.236 | [48] 0.352 | [49] 0.452 | [50] 0.182 | [51] 0.427 | [52] 0.185 | [53] 0.515 | [54] 0.428 | [55] 0.177 | [56] 0.483 | [57] 0.199 | [58] 0.23 | [59] 0.225 | [60] 0.171 | [61] 0.515 | [62] 0.207 | [63] 0.193 | [64] 0.203 | [65] 0.601 | [66] 0.231 | [67] 0.611 | [68] 0.475 | [69] 0.583 | [70] 0.471 | [71] 0.495

CC(C)(C)c1cc(C(=O)/C(C#N)=N\Nc2ccc(Cl)cc2)no1
inactive: [1] 0.959 | [2] 0.974 | [3] 0.952 | [4] 0.963 | [5] 0.966 | [6] 0.96 | [7] 0.95 | [8] 0.979 | [9] 0.962 | [12] 0.967 | [14] 0.952 | [18] 0.907 | [19] 0.95 | [20] 0.96 | [22] 0.958 | [30] 0.957 | [34] 0.914 | [40] 0.959 | [46] 0.958 | [48] 0.953 | [49] 0.981 | [51] 0.96 | [54] 0.966 | [56] 0.922 | [61] 0.975 | [65] 0.97 | [67] 0.961 | [69] 0.874 | [71] 0.948
active: [11] 0.253 | [15] 0.229 | [16] 0.146 | [17] 0.326 | [21] 0.116 | [23] 0.321 | [24] 0.281 | [25] 0.0911 | [26] 0.212 | [27] 0.106 | [28] 0.154 | [29] 0.043 | [31] 0.145 | [32] 0.396 | [33] 0.165 | [35] 0.237 | [36] 0.169 | [37] 0.172 | [38] 0.213 | [39] 0.106 | [41] 0.284 | [42] 0.156 | [43] 0.112 | [44] 0.149 | [45] 0.137 | [47] 0.137 | [50] 0.119 | [52] 0.294 | [55] 0.0976 | [57] 0.191 | [58] 0.103 | [59] 0.337 | [60] 0.0922 | [62] 0.105 | [63] 0.115 | [64] 0.115 | [66] 0.146 | [68] 0.842

N#C/C(=N/Nc1ccc(Cl)cc1)C(=O)C1CC1
active: [1] 0.863 | [2] 0.86 | [3] 0.854 | [4] 0.86 | [5] 0.863 | [6] 0.865 | [7] 0.859 | [8] 0.903 | [9] 0.86 | [10] 0.847 | [12] 0.862 | [13] 0.848 | [14] 0.855 | [15] 0.674 | [16] 0.492 | [17] 0.626 | [18] 0.844 | [19] 0.853 | [20] 0.857 | [22] 0.854 | [23] 0.665 | [25] 0.332 | [26] 0.416 | [30] 0.865 | [31] 0.416 | [34] 0.854 | [37] 0.793 | [40] 0.851 | [41] 0.706 | [42] 0.567 | [44] 0.646 | [46] 0.855 | [48] 0.847 | [49] 0.856 | [51] 0.86 | [52] 0.551 | [53] 0.842 | [54] 0.848 | [55] 0.641 | [56] 0.846 | [59] 0.667 | [60] 0.576 | [61] 0.86 | [62] 0.592 | [63] 0.595 | [64] 0.554 | [65] 0.853 | [66] 0.65 | [67] 0.856 | [71] 0.85
inactive: [11] 0.807 | [21] 0.916 | [24] 0.666 | [27] 0.604 | [28] 0.691 | [29] 0.711 | [32] 0.862 | [33] 0.757 | [35] 0.737 | [36] 0.643 | [38] 0.763 | [39] 0.802 | [43] 0.811 | [45] 0.735 | [47] 0.774 | [50] 0.805 | [57] 0.752 | [58] 0.81 | [68] 0.92 | [69] 0.876 | [70] 0.885
